Test [1] in a line: small molecules captured by biotinylated probe aFSTL3 – biochemical, small-molecule microarray, fluorescence 635/667, stem cell growth factor project, primary screen (AID 1064).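 Also: measures binding of the biotinylated anti-FSTL3 antibody to printed compounds.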 Conditions: higher = more signal.
The nature of test [2]: binders from COS7 lysate, DM2A8 probe, primary screen, torsin A project, cell lysate, small-molecule microarray, fluorescence 635/667 (AID 1065). As to conditions: higher = more signal, COS7 lysate expressing mutant human TOR1A.
Test [3] is described as follows: small molecules captured by biotinylated probe aFGF2 – biochemical, small-molecule microarray, fluorescence 635/667, stem cell growth factor project, primary screen (AID 1067).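 Also: measures binding of biotinylated aFGF2 protein to printed compounds on slides; z-score merges feature fluorescence and signal-to-noise across triplicate slides.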 Conditions: higher = more signal.
A short description of test [4]: small molecules captured by biotinylated probe aFGF10 – biochemical, small-molecule microarray, fluorescence 635/667, stem cell growth factor project, primary screen (AID 1071).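 Also: score merges 667 nm spot intensity and signal to noise from triplicate slides.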 As to conditions: higher = more signal.
Test [5] concerns the target Neurogenic locus notch homolog protein 2 (Homo sapiens) (UniProt Q04721). The test can be described thus: small molecules binding Notch2 protein – biochemical, small-molecule microarray, 635 nm fluorescence, stem cell growth factors, primary screen (AID 1073). Conditions: higher = more signal.
The target of test [6] is Pro-neuregulin-1, membrane-bound isoform (Homo sapiens) (UniProt Q02297). The test can be described thus: small molecules binding neuregulin-1 protein – biochemical, small-molecule microarray, fluorescence 635/667, psychiatric disease protein project, primary screen (AID 1075).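 Also: score combines 667 nm spot fluorescence with signal to noise.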 As to conditions: NRG1 binding, 635 nm fluorescence, higher = more signal.
Sequence of Pro-neuregulin-1, membrane-bound isoform (Homo sapiens) (Q02297 whole entry, looked up, the tested form may be a part, canonical isoform): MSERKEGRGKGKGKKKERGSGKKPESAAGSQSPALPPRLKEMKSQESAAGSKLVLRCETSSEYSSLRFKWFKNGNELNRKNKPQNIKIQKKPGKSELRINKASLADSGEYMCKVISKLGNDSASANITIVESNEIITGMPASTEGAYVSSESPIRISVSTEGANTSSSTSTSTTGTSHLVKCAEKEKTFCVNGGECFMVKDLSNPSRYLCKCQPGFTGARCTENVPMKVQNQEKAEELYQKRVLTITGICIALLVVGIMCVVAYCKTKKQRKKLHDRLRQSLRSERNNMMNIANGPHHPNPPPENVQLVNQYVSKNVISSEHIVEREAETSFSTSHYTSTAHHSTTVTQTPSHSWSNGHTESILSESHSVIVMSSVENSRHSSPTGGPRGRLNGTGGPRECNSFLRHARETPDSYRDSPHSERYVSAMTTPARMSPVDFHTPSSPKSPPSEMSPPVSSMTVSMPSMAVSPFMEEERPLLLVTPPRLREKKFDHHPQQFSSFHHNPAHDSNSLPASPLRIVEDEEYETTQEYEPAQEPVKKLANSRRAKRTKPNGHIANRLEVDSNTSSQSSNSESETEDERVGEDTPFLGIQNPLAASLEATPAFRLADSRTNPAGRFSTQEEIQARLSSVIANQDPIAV
The subject of test [7] is Neuregulin-1 EGF-like domain. The test can be described thus: small molecules binding NRG1 EGF domain – biochemical, small-molecule microarray, 635 nm fluorescence, primary screen (AID 1081).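 Also: binding of the protein to compounds printed on small-molecule microarray slides.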 Conditions: higher = more signal.
Test [8] can be described thus: FRG1 expression reporter modulators in myotubes – cell-based, C2C12 myotubes, firefly/Renilla luciferase, luminescence, FRG1 inhibition for FSHD, primary screen (AID 1084). Conditions: FRG1 promoter luciferase, higher = more signal, called active from +8 up or from −8 down.
Test [9] is described as follows: small molecules captured by biotinylated probe aFST – biochemical, small-molecule microarray, fluorescence 635/667, stem cell growth factor project, primary screen (AID 1086).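 Also: score merges 667 nm fluorescence with signal-to-noise of each printed compound spot.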 Conditions: higher = more signal.
The nature of test [10]: binders of probe aHhip on microarray, primary screen, stem cell growth factor project, biochemical, small-molecule microarray, fluorescence 635/667 (AID 1087).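 Also: score merges spot fluorescence at 667nm with spot signal to noise ratio.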 Conditions: higher = more signal.
For test [11], the system named is PRMT1 (protein arginine N-methyltransferase 1). The test can be described thus: small molecules binding arginine methyltransferase PRMT1 – biochemical, small-molecule microarray, 635 nm fluorescence, primary screen (AID 1088).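 Also: binding of Prmt1 protein to compounds spotted on small-molecule microarray slides.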 As to conditions: higher = more signal.
Test [12] is described as follows: growth effects on S. cerevisiae YJM789 – YJM789 clinical isolate, OD600, 24 h, basal, primary screen (AID 1089).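 Also: growth of clinical yeast isolate S. cerevisiae YJM 789 seeded 1000 cells per well; test concentration not given here.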 Conditions: higher = more signal, called active from +8 up or from −8 down.
Test [13] in a line: S. pombe growth modifiers, basal conditions – strain 972, OD600, 24 h, no modulator, primary screen (AID 1090).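 Also: basal condition with compound alone and no growth modifier present; test concentration not given here.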 As to conditions: S. pombe 972 growth, higher = more signal, called active from +8 up or from −8 down.
Test [14] in a line: budding yeast growth modifiers under rapamycin – strain BY4716, OD600, 96 h, primary screen (AID 1091). Also: test concentration not given here. As to conditions: S. cerevisiae BY4716 + rapamycin, higher = more signal, called active from +8 up or from −8 down.
The target of test [15] is Torsin-1A-interacting protein 2 (Homo sapiens) (UniProt Q8NFQ8). The test can be described thus: small molecules binding lysate-expressed LULL1 – cell lysate, human LULL1 lysate, 635/667 nm fluorescence, primary screen (AID 1092).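 Also: probe is lysate of COS7 cells overexpressing human LULL1; score merges per-feature 667 nm fluorescence with signal-to-noise.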 As to conditions: small-molecule microarray, hLULL1 lysate binding, 635 nm fluorescence; higher = more signal.
Sequence of Torsin-1A-interacting protein 2 (Homo sapiens) (Q8NFQ8 whole entry, looked up): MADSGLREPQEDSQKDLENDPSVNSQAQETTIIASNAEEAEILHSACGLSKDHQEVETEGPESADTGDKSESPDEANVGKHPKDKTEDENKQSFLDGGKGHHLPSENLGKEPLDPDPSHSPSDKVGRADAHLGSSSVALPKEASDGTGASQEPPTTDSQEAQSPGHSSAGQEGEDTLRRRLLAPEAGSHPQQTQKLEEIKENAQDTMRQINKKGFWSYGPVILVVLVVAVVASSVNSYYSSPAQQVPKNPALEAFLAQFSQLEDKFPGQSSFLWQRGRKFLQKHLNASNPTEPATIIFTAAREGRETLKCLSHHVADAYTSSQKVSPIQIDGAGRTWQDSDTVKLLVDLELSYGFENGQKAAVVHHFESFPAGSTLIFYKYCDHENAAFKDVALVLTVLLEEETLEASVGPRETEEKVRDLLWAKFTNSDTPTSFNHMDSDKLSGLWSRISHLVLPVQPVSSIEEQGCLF
The nature of test [16]: optical density change of DRC41 E. coli – strain DRC41, OD650, 24 h, E. coli filamentation project, primary screen (AID 1093).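 Also: MC1000 strain lacking acrAB efflux and sulA so SOS filamentation is blocked; test concentration not given here.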 As to conditions: E. coli DRC41 growth, higher = more signal, called active from +8 up or from −8 down.
Test [17] can be described thus: probe aLefty2 binding to arrayed compounds – biochemical, biotinylated probe, 635/667 nm fluorescence, primary screen (AID 1094).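 Also: score merges spot fluorescence near 667 nm with spot signal-to-noise ratio.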 As to conditions: small-molecule microarray, higher = more signal.
The test system of test [18] is Noggin (protein binding on small-molecule microarray). The test is described as follows: small molecules binding Noggin protein – biochemical, 635/667 nm fluorescence, primary screen (AID 1095).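 Also: score merges 667 nm feature fluorescence with signal to noise over triplicate slides.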 As to conditions: 635 nm fluorescence, higher = more signal.
Test [19] concerns the target Neurogenic locus notch homolog protein 3 (Homo sapiens) (UniProt Q9UM47). The test is described as follows: small molecules binding NOTCH3 protein – biochemical, 635/667 nm fluorescence, primary screen (AID 1096). Conditions: small-molecule microarray, 635 nm fluorescence, higher = more signal.
A short description of test [20]: probe aEGFR binding to arrayed compounds – biochemical, biotinylated probe, 635/667 nm fluorescence, primary screen (AID 1097).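 Also: probe is a biotinylated anti-EGFR antibody binding compounds printed on slides; score combines fluorescence near 667 nm and signal to noise of each spot.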 Conditions: small-molecule microarray, higher = more signal.

Consider five compounds from PubChem BioAssay.

Active and inactive are the calls of the source.

Sequence of Neurogenic locus notch homolog protein 3 (Homo sapiens) (Q9UM47 whole entry, looked up): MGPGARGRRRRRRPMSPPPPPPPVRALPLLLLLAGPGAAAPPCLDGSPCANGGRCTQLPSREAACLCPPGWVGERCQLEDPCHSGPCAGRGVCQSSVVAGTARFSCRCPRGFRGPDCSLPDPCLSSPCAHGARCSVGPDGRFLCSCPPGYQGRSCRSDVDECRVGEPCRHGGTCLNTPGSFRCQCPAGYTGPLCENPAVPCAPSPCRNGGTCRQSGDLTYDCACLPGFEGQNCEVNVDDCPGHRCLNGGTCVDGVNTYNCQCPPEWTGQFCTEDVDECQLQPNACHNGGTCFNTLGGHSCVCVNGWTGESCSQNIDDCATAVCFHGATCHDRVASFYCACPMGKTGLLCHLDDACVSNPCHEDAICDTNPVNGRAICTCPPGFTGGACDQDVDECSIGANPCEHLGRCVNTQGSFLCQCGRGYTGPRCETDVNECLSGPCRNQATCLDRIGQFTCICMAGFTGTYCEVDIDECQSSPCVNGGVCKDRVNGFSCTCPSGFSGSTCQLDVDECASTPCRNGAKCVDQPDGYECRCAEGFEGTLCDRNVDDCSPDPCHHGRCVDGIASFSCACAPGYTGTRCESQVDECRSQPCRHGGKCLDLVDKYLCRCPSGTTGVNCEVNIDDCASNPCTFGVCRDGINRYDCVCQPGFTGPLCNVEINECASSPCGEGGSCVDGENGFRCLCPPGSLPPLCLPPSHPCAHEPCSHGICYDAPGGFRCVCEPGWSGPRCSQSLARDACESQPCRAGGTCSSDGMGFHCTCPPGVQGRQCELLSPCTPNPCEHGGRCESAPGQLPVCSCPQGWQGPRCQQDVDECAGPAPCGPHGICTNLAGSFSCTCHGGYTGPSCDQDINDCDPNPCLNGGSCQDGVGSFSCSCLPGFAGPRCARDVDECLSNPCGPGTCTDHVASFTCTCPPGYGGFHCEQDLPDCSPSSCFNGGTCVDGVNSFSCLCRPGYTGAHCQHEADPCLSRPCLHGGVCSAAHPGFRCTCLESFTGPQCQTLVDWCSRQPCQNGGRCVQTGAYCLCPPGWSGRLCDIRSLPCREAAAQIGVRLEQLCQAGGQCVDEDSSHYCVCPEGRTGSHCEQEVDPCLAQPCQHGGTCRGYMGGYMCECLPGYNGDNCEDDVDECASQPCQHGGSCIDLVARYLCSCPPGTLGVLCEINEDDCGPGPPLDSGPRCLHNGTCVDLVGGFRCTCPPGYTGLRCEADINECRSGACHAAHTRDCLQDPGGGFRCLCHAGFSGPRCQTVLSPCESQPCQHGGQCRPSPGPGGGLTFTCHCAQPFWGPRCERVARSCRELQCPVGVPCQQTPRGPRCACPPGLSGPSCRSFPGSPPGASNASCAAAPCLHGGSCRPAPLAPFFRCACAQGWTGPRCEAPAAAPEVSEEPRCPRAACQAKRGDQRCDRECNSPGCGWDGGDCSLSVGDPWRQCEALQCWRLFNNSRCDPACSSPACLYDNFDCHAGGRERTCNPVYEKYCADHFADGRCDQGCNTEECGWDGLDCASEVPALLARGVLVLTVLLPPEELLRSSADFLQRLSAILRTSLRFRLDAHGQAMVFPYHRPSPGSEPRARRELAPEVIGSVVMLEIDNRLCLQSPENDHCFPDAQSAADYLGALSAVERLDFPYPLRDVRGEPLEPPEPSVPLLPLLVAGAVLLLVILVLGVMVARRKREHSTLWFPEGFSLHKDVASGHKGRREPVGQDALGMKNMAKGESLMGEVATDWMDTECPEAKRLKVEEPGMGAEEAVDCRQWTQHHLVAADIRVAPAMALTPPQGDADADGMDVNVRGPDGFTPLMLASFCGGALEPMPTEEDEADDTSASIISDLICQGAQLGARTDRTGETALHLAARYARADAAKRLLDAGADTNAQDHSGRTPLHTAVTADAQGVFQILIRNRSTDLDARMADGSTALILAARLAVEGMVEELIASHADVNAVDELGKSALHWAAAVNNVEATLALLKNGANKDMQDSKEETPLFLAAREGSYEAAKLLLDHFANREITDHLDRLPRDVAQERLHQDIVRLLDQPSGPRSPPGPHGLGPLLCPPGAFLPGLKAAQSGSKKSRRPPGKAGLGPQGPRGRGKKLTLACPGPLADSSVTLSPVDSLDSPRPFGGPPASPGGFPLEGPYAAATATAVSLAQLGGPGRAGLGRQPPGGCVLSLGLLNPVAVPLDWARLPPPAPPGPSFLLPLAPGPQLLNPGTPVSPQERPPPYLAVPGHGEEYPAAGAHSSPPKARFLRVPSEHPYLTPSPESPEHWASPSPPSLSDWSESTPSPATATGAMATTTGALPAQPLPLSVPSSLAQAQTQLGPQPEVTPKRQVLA

Consider `C#CCN(C(/C=C/c1ccccc1)CO)C(C(=O)O)c1ccccc1` (stereo not given), for which the composite z-score in [1] was -0.27; in [2], -0.769; in test [3], -0.159; in test [4], 0.263; in test [5], 0.0504; in test [6] it was -0.165. Further, the composite z-score was -0.435 in [7]; -0.652 in test [9]; -0.284 in test [10]; -1.05 in [11]; -0.595 in [15]; -0.0849 in test [17]. Moreover, the composite z-score in test [18] is 0.274; in test [19] it was -0.715; in test [20], -0.101. Moreover, the z-score in [8] was 1.2 (inactive); in test [12], 0.339 (inactive); in test [13] it was -1.13 (inactive); in [14] it was 0.148 (inactive); in [16], 2.19 (inactive).

With `COC(=O)c1ccc(C(O)C2C=CC3C(=O)N(C)C(=O)C3N2NC(=O)OC(C)(C)C)o1` (stereo not given), the composite z-score in test [1] is -0.0154; in test [2] it was 0.252; in [3], 0.0942; in test [4] it was 1.03; in test [5], 1.48; in test [6] it was 1.34. The composite z-score in [7] is 1.29; in test [9] it was 0.76; in test [10] it was -0.0024; in test [11], 1.36; in test [15] it was 3.01; in test [17], 0.177. Besides, the composite z-score in [18] turned out to be 0.356; in test [19] it was 0.526; in test [20] it was 0.0419. In addition, the z-score in [8] is 0.896 (inactive); in test [12], -0.0904 (inactive); in [13] it was 0.771 (inactive); in test [14], 0.122 (inactive); in [16], -1.09 (inactive).

Regarding `Cc1ccc([C@H]2C(C(=O)O)=C[C@@H](C)N2S(=O)(=O)c2ccc(C)cc2)cc1`, the composite z-score in test [1] is 0.247; in [2], -0.36; in [3], -0.0867; in test [4] it was -0.337; in test [5], -0.0054; in test [6], 1.52. The composite z-score is 0.962 in [7]; -0.882 in [9]; -0.201 in [10]; 0.896 in test [11]; 3.71 in [15]; 0.0754 in test [17]. Further, the figures for the composite z-score in test [18], in [19] and in test [20] were -0.24, -0.546 and -0.165, respectively. Further, the z-score in test [8] is -0.282 (inactive); in [12], -0.495 (inactive); in test [13] it was -0.812 (inactive); in test [14], -0.422 (inactive); in test [16], -0.291 (inactive).

On to `C=C(CCCC)C(=O)CC[C@H](OC(=O)c1cccnc1)c1cccc(OCCO)c1`, for which the composite z-score in [1] was 0.17; in [2], -0.218; in test [3], -0.157; in test [4], 0.387; in [5], -0.818; in test [6], 0.941. For the same compound, the composite z-score in test [7] is 0.762; in test [9], 0.0945; in test [10], -0.236; in [11], 1.3; in test [15], 1; in [17], -0.141. The composite z-score was 0.257 in [18], -0.139 in [19] and -0.0818 in [20]. The z-score in [8] was -0.594 (inactive); in test [12], 1.61 (inactive); in [13], -0.86 (inactive); in test [14], 1.13 (inactive); in test [16] it was 0.241 (inactive).

As to `CO[C@H]1O[C@H](CO)[C@@H](OC(=O)Nc2ccc3c(c2)OCO3)[C@H](OC(=O)Nc2ccccc2)[C@H]1OC(=O)Nc1ccccc1`, the composite z-score in test [1] is -0.142; in test [2], 0.436; in test [3], 0.0166; in test [4], 1; in test [5], 0.828; in [6], 1.12. In addition, the composite z-score in test [7] was 1.35; in test [9] it was 0.697; in [10], -0.0645; in [11] it was 1.54; in test [15], 3.4; in test [17], -0.0702. Further, the composite z-score in test [18] is 0.704; in test [19], 1.15; in test [20], -0.0354. For the same compound, the z-score in [8] is 2.74 (inactive); in [12], 1.67 (inactive); in test [13], 0.383 (inactive); in test [14], 1.76 (inactive); in [16], -0.703 (inactive).
